Holding throughout (experiment): NCI-60 one-dose screen, 48 h (100 = growth as untreated, 0 = no growth, -100 = all killed)
What all share (details): 10 µM unless noted

Experiment [1] concerns HCT-15 colon.
For experiment [2], the system named is HT29 colon.
For experiment [3], the system named is SNB-75 CNS.
In experiment [4] the test system is SNB-19 CNS.
The subject of experiment [5] is U251 CNS.
The test system of experiment [6] is PC-3 prostate.
The subject of experiment [7] is SK-MEL-5 melanoma.
Experiment [8] concerns UACC-62 melanoma.
The test system of experiment [9] is LOX IMVI melanoma.
The subject of experiment [10] is SK-MEL-28 melanoma.
Experiment [11] has as its system SK-MEL-2 melanoma.
The subject of experiment [12] is EKVX NSCLC.
In experiment [13] the test system is SN12C renal.
Experiment [14] relates to UO-31 renal.
In experiment [15] the test system is TK-10 renal.
Experiment [16] concerns ACHN renal.
Experiment [17] has as its system CAKI-1 renal.
Experiment [18] has as its system A498 renal.
Experiment [19] deals with CCRF-CEM leukemia.
Experiment [20] deals with MOLT-4 leukemia.

The structures appear in SMILES notation. The panel holds about 83,000 compounds, 20% with a hit somewhere; the sample as a whole holds those more often.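 Single-dose data. Exposure time 48 hours. Values below 10 considered active.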 A number with no mark means an inactive call. The source made the active and inactive calls.

Turning to `Cc1c(-n2nnc(-c3nc4ccccc4s3)c2N)c(=O)n(-c2ccccc2)n1C`, the growth was 98.3% in experiment [1]; 100% in experiment [2]; 83.1% in experiment [3]; 99.9% in experiment [4]; 101% in experiment [5]; 98.2% in [6]. In addition, the growth was 99.6% in experiment [7]; 93.3% in experiment [8]; 93.1% in experiment [9]; 111% in experiment [10]; 107% in [11]; 101% in [12]. The growth in experiment [13] was 108%; in [14], 73.9%; in experiment [15], 109%; in [16], 100%; in [17] it was 87%; in [18], 112%. Besides, the growth in [19] was 107%; in [20], 98.3%.

In the case of `CO[C@H]1/C=C(/C)CCC[C@H](C)[C@H](O)[C@@H](C)C(=O)C(C)(C)[C@@H](O)CC(=O)O[C@@H]1/C(C)=C/c1csc(C)n1`, the growth in experiment [1] is 16.3%; in [2], -4.27% (active); in experiment [3], -32.1% (active); in experiment [4], 31.2%; in [5], 15.4%; in experiment [6], 26.6%. The growth is 20.6% in experiment [7]; 36.8% in experiment [8]; 14.3% in experiment [9]; 39.6% in experiment [10]; -5.73% (active) in [11]; 34% in [12]. Moreover, the growth in experiment [13] was 38.9%; in [14], 21.8%; in [15] it was 18.8%; in experiment [16] it was 50%; in [17], 10.8%; in experiment [18], 2.04% (active). The results for the growth in experiment [19] and in experiment [20] were 25.7% and 14.6%, respectively.

For `O=C(O)c1ccc(-n2cc(/C=N/Nc3ccc(F)cc3)c(-c3cc4ccccc4oc3=O)n2)cc1`, the growth in [1] was 33.9%; in experiment [2] it was 91%; in [3], 85.6%; in experiment [4], 89.2%; in experiment [5], 104%; in experiment [6] it was 69.8%. The growth was 93.6% in experiment [7]; 46.1% in experiment [8]; 46.6% in experiment [9]; 92.3% in [10]; 83.3% in [11]; 52.9% in experiment [12]. Also, the growth in experiment [13] was 101%; in [14], 39.8%; in experiment [15], 113%; in experiment [16] it was 41%; in experiment [17] it was 68.6%; in experiment [18] it was 109%. Also, the growth was 40.2% in experiment [19] and 48.1% in experiment [20].

On to `COc1ccc(C2=Nc3c/c(=C\c4c(O)[nH]c5ccc(Cl)cc45)ccc3=N2)cc1`, for which the growth in [1] was 22.5%; in [2], -13.9% (active); in experiment [3] it was 36.2%; in [4] it was 65%; in experiment [5], 42%; in [6], 37%. The growth in experiment [7] was 34.7%; in experiment [8], 48.1%; in experiment [9] it was 9.27% (active); in experiment [10], 35.6%; in [11], 20.1%; in experiment [12], 56.6%. Moreover, the growth in experiment [13] is 73.4%; in [14] it was 59%; in [15], 82.5%; in [16], 70.1%; in experiment [17], 51.3%; in [18], 25.9%. For the same compound, the growth in [19] was 8.54% (active); in [20], 19.9%.

`COc1ccc(C2c3sc4c(F)cccc4c3Oc3nc[nH]c(=O)c32)cc1` (stereo not given): the growth is 74.9% in experiment [1]; 107% in experiment [2]; 88.2% in experiment [3]; 79% in [4]; 89.7% in experiment [5]; 65.8% in experiment [6]. The growth in experiment [7] is 75.4%; in [8] it was 60.1%; in experiment [9], 82.9%; in [10] it was 92.6%; in [11], 97.8%; in [12], 71.2%. Further, the growth in experiment [13] was 77.8%; in experiment [14], 47.6%; in experiment [15] it was 110%; in [16], 72.7%; in experiment [17], 76.6%; in experiment [18] it was 95%. Besides, the growth in experiment [19] was 85.3%; in experiment [20], 84.2%.

With `CC1=C(C(=O)OC(C)C)C(c2ccc3c(c2)OCO3)NC(=S)N1` (stereo not given), the growth in [1] was 100%; in [2], 103%; in experiment [3], 95.2%; in experiment [4], 95.4%; in [5], 102%; in experiment [6] it was 86%. Moreover, the growth was 98.5% in [7]; 85.2% in experiment [8]; 97.3% in experiment [9]; 106% in [10]; 102% in [11]; 94.4% in [12]. The growth was 105% in [13]; 84.5% in [14]; 98.1% in experiment [15]; 99.4% in experiment [16]; 93.8% in experiment [17]; 109% in experiment [18]. The growth in [19] was 105%; in [20], 110%.

On to `CCn1c(=S)sc2c(Nc3ccc(F)cc3)nc(-c3cccnc3)nc21`, for which the growth in experiment [1] is 88.2%; in [2] it was 41.6%; in experiment [3] it was 13.7%; in experiment [4], 78.9%; in experiment [5] it was 34.3%; in experiment [6], 56%. Besides, the growth in experiment [7] was 87.7%; in experiment [8], 56.7%; in [9], 69.5%; in experiment [10], 86.2%; in [11], 63.1%; in experiment [12], 80.5%. Besides, the growth is 84.1% in [13]; 78.5% in experiment [14]; 58.2% in experiment [15]; 40.7% in experiment [16]; 55.1% in experiment [17]; 93.7% in [18]. Further, the figures for the growth in experiment [19] and in experiment [20] were 102% and 93.7%, respectively.

Turning to `N#Cc1cccc(F)c1`, the growth in experiment [1] is 97.8%; in experiment [2], 104%; in experiment [3], 127%; in experiment [4], 94.4%; in experiment [5] it was 110%; in [6], 102%. Moreover, the growth is 107% in experiment [7]; 102% in experiment [8]; 107% in experiment [9]; 117% in experiment [10]; 103% in [11]; 113% in experiment [12]. In addition, the growth in [13] is 99.2%; in experiment [14] it was 84.9%; in experiment [15], 106%; in [16] it was 95.6%; in experiment [17], 94.6%; in experiment [18], 129%. Further, the growth in [19] is 104%; in [20], 107%.

The record behind these values is PubChem BioAssay (NCI).
